# Hit rate of the full screen: of about 5,500 compounds, about 2,000 (36%) were called active. Another 18% or so got no clear call; they are omitted. The list shows a part of the results. Values without a mark were called inactive. Rule as the data show it: active = normalized growth mostly below about 0.91 (no sharp cut-off); inconclusive = no clear call, values can overlap the other calls; inactive = mostly above about 0.92.
# Assay: chemical genetic growth profiling, strain panel (AID 1159580);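 also: tested at 20 µM; growth read once vehicle control cultures reached saturation at 30 °C; 1 = growth at the plate median or of vehicle wells; lower values mean less growth of the strain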
# Conditions: S. cerevisiae deletion strains, growth OD
smiles,measurement,setting,value
CC(C)(C)C(=O)C(Oc1ccc(Cl)cc1)n1cncn1 (stereo not given),normalized growth,"locus YAL021C, strain ccr4, stronger effect = lower value",0.639 (active)
same,normalized growth,"locus YAL026C, strain drs2, stronger effect = lower value",0.081 (active)
same,normalized growth,"locus YAL030W, strain snc1, stronger effect = lower value",0.133 (active)
same,normalized growth,"locus YBL061C, strain skt5, stronger effect = lower value",0.136 (active)
same,normalized growth,"locus YBR009C, strain hhf1, stronger effect = lower value",0.133 (active)
same,normalized growth,"locus YBR023C, strain chs3, stronger effect = lower value",0.131 (active)
same,normalized growth,"locus YBR171W, strain sec66, stronger effect = lower value",0.591 (active)
same,normalized growth,"locus YBR231C, strain swc5, stronger effect = lower value",0.119 (active)
same,normalized growth,"locus YBR279W, strain paf1, stronger effect = lower value",0.198 (active)
same,normalized growth,"locus YCL011C, strain gbp2, stronger effect = lower value",0.124 (active)
same,normalized growth,"locus YCL016C, strain dcc1, stronger effect = lower value",0.129 (active)
same,normalized growth,"locus YCL061C, strain MRC1, stronger effect = lower value",0.203 (active)
same,normalized growth,"locus YCL069W, strain vba3, stronger effect = lower value",0.106 (active)
same,normalized growth,"locus YCR088W, strain abp1, stronger effect = lower value",0.25 (active)
same,normalized growth,"locus YDL005C, strain med2, stronger effect = lower value",0.565 (active)
same,normalized growth,"locus YDL040C, strain nat1, stronger effect = lower value",0.272 (active)
same,normalized growth,"locus YDR001C, strain nth1, stronger effect = lower value",0.221 (active)
same,normalized growth,"locus YDR069C, strain doa4, stronger effect = lower value",0.655 (active)
same,normalized growth,"locus YDR137W, strain rgp1, stronger effect = lower value",0.779 (active)
same,normalized growth,"locus YDR159W, strain sac3, stronger effect = lower value",0.171 (active)
same,normalized growth,"locus YDR195W, strain ref2",0.573 (active)
same,normalized growth,"locus YDR297W, strain sur2, stronger effect = lower value",0.19 (active)
same,normalized growth,"locus YDR334W, strain swr1, stronger effect = lower value",0.141 (active)
same,normalized growth,"locus YDR335W, strain msn5, stronger effect = lower value",0.223 (active)
same,normalized growth,"locus YDR392W, strain spt3, stronger effect = lower value",0.104 (active)
same,normalized growth,"locus YEL003W, strain gim4, stronger effect = lower value",0.154 (active)
same,normalized growth,"locus YEL037C, strain rad23, stronger effect = lower value",0.268 (active)
same,normalized growth,"locus YEL061C, strain CIN8 (second series), stronger effect = lower value",0.139 (active)
same,normalized growth,"locus YER015W, strain faa2, stronger effect = lower value",0.201 (active)
same,normalized growth,"locus YER016W, strain bim1, stronger effect = lower value",0.187 (active)
same,normalized growth,"locus YER111C, strain swi4, stronger effect = lower value",0.758 (active)
same,normalized growth,"locus YER155C, strain BEM2 (second series), stronger effect = lower value",0.746 (active)
same,normalized growth,"locus YFR010W, strain ubp6, stronger effect = lower value",0.558 (active)
same,normalized growth,"locus YGL167C, strain pmr1, stronger effect = lower value",0.923
same,normalized growth,"locus YGL173C, strain kem1, stronger effect = lower value",0.701 (active)
same,normalized growth,"locus YGL227W, strain vid30, stronger effect = lower value",0.158 (active)
same,normalized growth,"locus YGL240W, strain doc1, stronger effect = lower value",0.714 (active)
same,normalized growth,"locus YGL253W, strain hxk2, stronger effect = lower value",0.0776 (active)
same,normalized growth,"locus YHR013C, strain ard1, stronger effect = lower value",0.162 (active)
same,normalized growth,"locus YHR027C, strain rpn1, stronger effect = lower value",0.337 (active)
same,normalized growth,"locus YHR030C, strain SLT2, stronger effect = lower value",0.113 (active)
same,normalized growth,"locus YHR079C, strain IRE1, stronger effect = lower value",0.264 (active)
same,normalized growth,"locus YHR142W, strain chs7, stronger effect = lower value",0.107 (active)
same,normalized growth,"locus YJL092W, strain hpr5, stronger effect = lower value",0.177 (active)
same,normalized growth,"locus YJL095W, strain BCK1 (second series), stronger effect = lower value",0.0779 (active)
same,normalized growth,"locus YJL095W, strain BCK1, stronger effect = lower value",0.129 (active)
same,normalized growth,"locus YJL115W, strain asf1, stronger effect = lower value",0.396 (active)
same,normalized growth,"locus YJL129C, strain trk1, stronger effect = lower value",0.183 (active)
same,normalized growth,"locus YJL154C, strain vps35, stronger effect = lower value",0.409 (active)
same,normalized growth,"locus YJL164C, strain tpk1, stronger effect = lower value",0.11 (active)
same,normalized growth,"locus YJL166W, strain qcr8, stronger effect = lower value",0.109 (active)
same,normalized growth,"locus YJL187C, strain SWE1, stronger effect = lower value",0.135 (active)
same,normalized growth,"locus YJR066W, strain TOR1, stronger effect = lower value",0.14 (active)
same,normalized growth,"locus YKL160W, strain elf1, stronger effect = lower value",0.112 (active)
same,normalized growth,"locus YKR026C, strain gcn3, stronger effect = lower value",0.47 (active)
same,normalized growth,"locus YKR091W, strain srl3, stronger effect = lower value",0.247 (active)
same,normalized growth,"locus YLL001W, strain dnm1, stronger effect = lower value",0.168 (active)
same,normalized growth,"locus YLL026W, stronger effect = lower value",0.0984 (active)
same,normalized growth,"locus YLL041C, strain sdh2, stronger effect = lower value",0.159 (active)
same,normalized growth,"locus YLR027C, strain aat2, stronger effect = lower value",0.115 (active)
same,normalized growth,"locus YLR113W, strain HOG1, stronger effect = lower value",0.308 (active)
same,normalized growth,"locus YLR221C, strain rsa3, stronger effect = lower value",0.118 (active)
same,normalized growth,"locus YLR258W, strain gsy2, stronger effect = lower value",0.133 (active)
same,normalized growth,"locus YLR262C, strain YPT6 (second series), stronger effect = lower value",0.66 (active)
same,normalized growth,"locus YLR320W, strain mms22, stronger effect = lower value",0.125 (active)
same,normalized growth,"locus YLR342W, strain FKS1, stronger effect = lower value",0.155 (active)
same,normalized growth,"locus YLR357W, strain rsc2, stronger effect = lower value",0.513 (active)
same,normalized growth,"locus YLR370C, strain arc18, stronger effect = lower value",0.184 (active)
same,normalized growth,"locus YLR384C, strain iki3, stronger effect = lower value",0.672 (active)
same,normalized growth,"locus YML120C, strain ndi1, stronger effect = lower value",0.153 (active)
same,normalized growth,"locus YMR058W, strain fet3, stronger effect = lower value",0.184 (active)
same,normalized growth,"locus YMR125W, strain sto1, stronger effect = lower value",0.147 (active)
same,normalized growth,"locus YMR129W, stronger effect = lower value",0.161 (active)
same,normalized growth,"locus YMR205C, strain PFK2, stronger effect = lower value",0.172 (active)
same,normalized growth,"locus YMR231W, strain pep5, stronger effect = lower value",0.805 (active)
same,normalized growth,"locus YNL071W, strain lat1, stronger effect = lower value",0.0893 (active)
same,normalized growth,"locus YNL183C, strain NPR1, stronger effect = lower value",0.178 (active)
same,normalized growth,"locus YNL209W, strain ssb2, stronger effect = lower value",0.394 (active)
same,normalized growth,"locus YNL248C, strain rpa49, stronger effect = lower value",0.142 (active)
same,normalized growth,"locus YNL322C, strain KRE1 (second series), stronger effect = lower value",0.228 (active)
same,normalized growth,"locus YNR049C, strain mso1, stronger effect = lower value",0.159 (active)
same,normalized growth,"locus YOR001W, strain rrp6, stronger effect = lower value",0.181 (active)
same,normalized growth,"locus YOR070C, strain gyp1, stronger effect = lower value",0.0975 (active)
same,normalized growth,"locus YOR080W, strain dia2, stronger effect = lower value",0.259 (active)
same,normalized growth,"locus YOR083W, strain WHI5, stronger effect = lower value",0.257 (active)
same,normalized growth,"locus YOR106W, strain vam3, stronger effect = lower value",0.211 (active)
same,normalized growth,"locus YOR231W, strain MKK1, stronger effect = lower value",0.273 (active)
same,normalized growth,"locus YOR265W, strain rbl2, stronger effect = lower value",0.164 (active)
same,normalized growth,"locus YOR270C, strain vph1, stronger effect = lower value",0.123 (active)
same,normalized growth,"locus YOR290C, strain snf2, stronger effect = lower value",0.153 (active)
same,normalized growth,"locus YPL051W, strain arl3, stronger effect = lower value",0.357 (active)
same,normalized growth,"locus YPL078C, strain atp4, stronger effect = lower value",0.203 (active)
same,normalized growth,"locus YPL106C, strain sse1, stronger effect = lower value",0.156 (active)
same,normalized growth,"locus YPL240C, strain hsp82, stronger effect = lower value",0.166 (active)
same,normalized growth,"locus YPL256C, strain CLN2, stronger effect = lower value",0.357 (active)

# Source: PubChem BioAssay AID1159580 (chemical genetic matrix, 2015)
